Bioassay records (PubChem BioAssay)
ROC1-CUL1 inh – inhibitors of human ROC1-CUL1 ubiquitin ligase activity; P62877+Q13616; in vitro K48 di-Ub FRET, acceptor:donor ratio, 45 min; inhibition, % at 10 µM; 140,000 tested, 0.6% active; in the data active = inhibition above about 25%
Target sequence (P62877 whole entry, looked up): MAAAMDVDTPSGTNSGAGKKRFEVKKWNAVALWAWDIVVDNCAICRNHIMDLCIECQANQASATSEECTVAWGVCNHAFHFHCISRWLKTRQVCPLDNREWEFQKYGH
Target sequence (Q13616 whole entry, looked up): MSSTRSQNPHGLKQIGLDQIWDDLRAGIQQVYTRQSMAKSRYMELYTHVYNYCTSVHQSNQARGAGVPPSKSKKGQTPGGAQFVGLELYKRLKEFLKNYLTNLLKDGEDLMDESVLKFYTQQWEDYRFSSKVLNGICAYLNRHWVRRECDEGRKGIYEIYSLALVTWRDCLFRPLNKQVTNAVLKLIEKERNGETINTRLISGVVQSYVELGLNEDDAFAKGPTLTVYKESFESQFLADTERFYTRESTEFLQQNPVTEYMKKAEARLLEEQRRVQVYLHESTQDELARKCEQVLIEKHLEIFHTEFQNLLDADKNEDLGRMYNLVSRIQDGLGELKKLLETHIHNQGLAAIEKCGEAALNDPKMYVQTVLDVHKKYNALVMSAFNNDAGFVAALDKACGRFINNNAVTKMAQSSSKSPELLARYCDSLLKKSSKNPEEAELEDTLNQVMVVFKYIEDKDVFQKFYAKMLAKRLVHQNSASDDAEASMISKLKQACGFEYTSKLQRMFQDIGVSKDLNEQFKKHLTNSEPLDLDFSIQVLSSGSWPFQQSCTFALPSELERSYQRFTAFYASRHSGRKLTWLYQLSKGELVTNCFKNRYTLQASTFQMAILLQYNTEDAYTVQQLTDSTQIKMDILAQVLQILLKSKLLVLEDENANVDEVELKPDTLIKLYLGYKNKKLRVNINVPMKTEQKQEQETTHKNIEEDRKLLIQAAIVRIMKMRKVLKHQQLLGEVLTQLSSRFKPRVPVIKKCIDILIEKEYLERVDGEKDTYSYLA
* hit, by the source's call. Many of the other results were omitted from the sample, so hits are more common in it than they were.

SMILES	ROC1-CUL1 inh
COc1ccc(CNC2COc3ccccc3C2)c(OC)c1OC (centres undefined)	5.6
Cc1ccc(NC(=O)CN2C(=O)S/C(=C\c3ccc(N4CCCC4)c(F)c3)C2=O)c(C)c1	-5.6
O=C(Nc1ccccc1)Oc1c(Cl)cc2oc(=O)sc2c1Br	16.0
CC(C)(CO)NCc1ccc(Cl)cc1	0.8
CCOC(=O)C(CC)(CC)C(=O)/C=C/c1ccc(N(C)C)cc1	5.4
CCCN1C(=O)/C(=C\c2ccco2)C(=O)N(c2ccccc2)C1=S	-5.0
CC(=O)c1cccc(NC(=O)/C=C/c2c(Cl)cccc2Cl)c1	8.6
O=C1CC(c2ccc(Cl)cc2Cl)=NO1	-1.7
O=C(CCC(=O)NN=C(C1CC1)C1CC1)NCc1ccccc1	8.1
C#CCNC(=O)C[n+]1c2ccccc2n2nc3c(cc21)c1cccc2cccc3c21	-0.4
Cc1cccc(/C=C2/C(=N)N3N=C(c4ccccc4Cl)SC3=NC2=O)c1	4.6
COc1cccc(/C=C2\C(=O)N(c3ccc(S(N)(=O)=O)cc3)N=C2C)c1	96.6*
Cc1ccc(NC(=O)c2c(N)sc3c2CCC3)cc1	-2.6
CC(C)(C)c1cc(/C=C2\N=C(SCc3ccccc3Cl)SC2=O)cc(C(C)(C)C)c1O	4.8
CN(c1ccccc1)c1ccc(/C=N/NC(=O)c2ccc([N+](=O)[O-])cc2)cc1	13.7
CCCCN1C(=O)C(=Cc2ccc(OCC)c(OC)c2)C(=O)N(CCCC)C1=S	1.1
COc1cc(OC)nc(Oc2cccc(OC)c2N)n1	4.0
Cc1nc2ccccc2n1Cc1cc(C(=O)NCCN2CCCCC2)no1	-2.4
CCOC(=O)c1c(C)sc(-c2c(-c3ccccc3)[nH]c3[nH]c(=O)[nH]c(=O)c23)c1O	-0.7
O=C(CSc1nc(-c2ccc(F)cc2)nc2c1Cc1ccccc1O2)Nc1cccc(C(=O)O)c1	25.2*
CCOc1ccc(C(c2c(C)[nH]n(-c3ccccc3)c2=O)c2c(C)[nH]n(-c3ccccc3)c2=O)cc1OC	8.3
CCNNc1ccncc1S(=O)(=O)N1CCCCC1	-0.7
CCCN1CCN(CCCNC(=O)c2ccc3c(c2)sc2nc(-c4ccc(OCC)cc4)cn23)CC1	-62.3
Cc1nnc(N2C(=O)C(=O)C(C(=O)c3cc4ccccc4o3)C2c2cccc(Oc3ccccc3)c2)s1 (centres undefined)	34.8*
COC(=O)C1=C(C)N(C)C(=O)/C1=C\c1ccc(OCC(=O)Nc2ccc(C)cc2)cc1	-9.3
SMILES	ROC1-CUL1 inh
Cc1nc(N2C(=O)C(=O)C(C(=O)c3ccccc3)C2c2ccc(Br)cc2)sc1C (centres undefined)	-0.4
CCC(=O)NNc1cc(N2CCCC2)nc(N2CCCC2)n1	74.5*
CC(CNC(=O)/C=C/c1cccc(Cl)c1)NC(=O)/C=C/c1cccc(Cl)c1 (centres undefined)	-1.5
COc1ccc(-c2nc3c(c(SCC(=O)Nc4ccccc4OC)n2)Cc2cccc(C)c2O3)cc1	2.7
Cc1ccc(-c2ccc(/C=C3/SC(=S)NC3=O)o2)c(Br)c1	96.3*
O=C1NC(=S)S/C1=C/c1ccc(F)cc1	16.4
COC(=O)c1ccc(N2NC(=O)/C(=C/c3ccc(-c4ccc(Cl)c(C(=O)O)c4)o3)C2=O)cc1	35.3*
O=C1OC(c2ccc(Cl)cc2)=N/C1=C\c1c(OCc2ccccc2)ccc2ccccc12	-7.4
O=C1Oc2ccccc2C(=O)C1C(=O)c1ccccc1 (centres undefined)	-1.7
CCN1C(=O)S/C(=C/c2ccc(-c3cc(C(=O)O)ccc3C)o2)C1=O	-0.3
CSc1nsc(SCSc2nc(SC)ns2)n1	36.1*
Cc1nc(C)c(C(=O)N2CCC3(CC2)CC3C(=O)NCCC(c2ccccc2)c2ccccc2)s1 (centres undefined)	2.0
O=C(Nc1ccc(Br)c2cccnc12)c1cc(F)c(F)cc1Cl	4.1
Cc1nc(C#N)c(Br)s1	2.5
Cc1cc(O)ccc1NC(=O)c1ccc(Cl)cc1	-3.0
CN1C(=O)/C(=C/c2cn(CC(N)=O)c3ccc(Br)cc23)SC1=Nc1cccc(Cl)c1Cl	-3.4
CCCN1C(=O)/C(=C/c2cc(-c3ccccc3)n(-c3ccc(C(=O)OCC)cc3)c2-c2ccccc2)C(=O)N(c2ccccc2)C1=S	18.1
CCc1c(C)sc(NC(=O)C2c3ccccc3Oc3ccccc32)c1C#N	9.4
CC(=O)N=C1C(=O)c2ccccc2C(=O)C1NCCOc1ccccc1 (centres undefined)	-3.6
NCCNc1nc(-c2cccc(Br)c2)nnc1-c1ccccc1	54.4*
COc1ccc(C(=O)c2coc3c2C(=O)C(=O)C(Br)=C3)cc1	102.1*
CS(=O)(=O)N1CCCC(Cn2cc(Cc3ccccc3)nn2)C1 (centres undefined)	-0.6
CC(=O)c1coc2ccc3ccccc3c2c1=O	5.5
Cc1oc(-c2ccccc2)cc1C(=O)N(C)c1ccccc1	6.9
COc1cc(CC2=NC(=O)N(CC(=O)Nc3ccc(C)cc3)C2=O)cc(Cl)c1OCc1cccc(C(=O)O)c1	45.3*
SMILES	ROC1-CUL1 inh
N#CC1C(=N)Oc2n[nH]c(-c3ccc4ccccc4c3)c2C1c1cccc(Cl)c1Cl (centres undefined)	-3.0
Cc1noc(C)c1C(=O)NCCC(c1ccccc1)c1ccccc1	-1.1
CCC(C)N1C(=O)S/C(=C/c2ccc(-c3cc(C(=O)O)ccc3Cl)o2)C1=O (centres undefined)	15.3
CCOC(=O)C1=C(C)N=c2s/c(=C/c3cc(Br)c(O)cc3O)c(=O)n2C1c1ccc(OCC)cc1 (centres undefined)	66.5*
CN(CCc1ccccn1)c1ncccc1CNC(=O)[C@@H]1C[C@H]1c1ccccc1	13.3
COc1cc(/C=C2\C(=O)NN(c3ccccc3)C2=O)cc(Cl)c1OCCCOc1cccc(C)c1	22.7
CC1(C)CC2(C)CC3=C(C(=O)/C(=N/Nc4cc([N+](=O)[O-])cc([N+](=O)[O-])c4)C(C)(C)C3)C(O)(C1)C2 (centres undefined)	-6.8
Cc1nc(SCC2=Nc3c(F)cccc3C(=O)C2)n[nH]1	-3.1
COc1ccc(-c2cc(=O)n(-c3ccccc3)[nH]2)cc1OC	0.8
COc1cc(/C=C2\SC(=O)N(c3ccc(Cl)cc3)C2=O)c(Br)cc1OCC(=O)O	41.4*
COc1cc(/C=C2\C(=O)NN(c3ccc(C)cc3)C2=O)cc([N+](=O)[O-])c1O	5.9
COc1cccc(OCc2nc(C(=O)NCc3nc(C)cs3)co2)c1	0.8
Cc1c(Cl)cccc1Nc1nc(N)nc(CN2CCN(C)CC2)n1	-1.7
CCn1cc(Cl)c(C(=O)Nc2ccn(C34CC5CC(CC(C5)C3)C4)n2)n1	-1.2
CS(=O)(=O)c1ccccc1C(=O)O	4.1
Cc1[nH][nH]c(=O)c1C(c1c(C)[nH][nH]c1=O)c1cn(Cc2cccc3ccccc23)c2ccccc12	39.2*
